Cav32 inh: blocks human Cav3.2 T-type calcium channel; B-score at 10 µM; O95180; AID 449739; Cav3.2-expressing cells, Fluo-4 calcium fluorescence FDSS; active compounds read low; 100,000 compounds, 4% hits;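 active means single-dose well whose peak fluorescence ratio is a statistical outlier from its plate by either plate-standardised score or position-corrected B-score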
CD11b adhes inh: blocks human CD11b/CD18 adhesion to fibrinogen; K562 CD11b/CD18 adhesion to fibrinogen, ATPlite luminescence; Mn2+ added to activate the integrin; inhibition, % at 10 µM; 93,000 compounds, 0.54% hits;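 active means primary inhibition of 50% or more at 10 µM, then 40% or more on retest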
Target sequence (P05107 whole entry, looked up, other chains not shown): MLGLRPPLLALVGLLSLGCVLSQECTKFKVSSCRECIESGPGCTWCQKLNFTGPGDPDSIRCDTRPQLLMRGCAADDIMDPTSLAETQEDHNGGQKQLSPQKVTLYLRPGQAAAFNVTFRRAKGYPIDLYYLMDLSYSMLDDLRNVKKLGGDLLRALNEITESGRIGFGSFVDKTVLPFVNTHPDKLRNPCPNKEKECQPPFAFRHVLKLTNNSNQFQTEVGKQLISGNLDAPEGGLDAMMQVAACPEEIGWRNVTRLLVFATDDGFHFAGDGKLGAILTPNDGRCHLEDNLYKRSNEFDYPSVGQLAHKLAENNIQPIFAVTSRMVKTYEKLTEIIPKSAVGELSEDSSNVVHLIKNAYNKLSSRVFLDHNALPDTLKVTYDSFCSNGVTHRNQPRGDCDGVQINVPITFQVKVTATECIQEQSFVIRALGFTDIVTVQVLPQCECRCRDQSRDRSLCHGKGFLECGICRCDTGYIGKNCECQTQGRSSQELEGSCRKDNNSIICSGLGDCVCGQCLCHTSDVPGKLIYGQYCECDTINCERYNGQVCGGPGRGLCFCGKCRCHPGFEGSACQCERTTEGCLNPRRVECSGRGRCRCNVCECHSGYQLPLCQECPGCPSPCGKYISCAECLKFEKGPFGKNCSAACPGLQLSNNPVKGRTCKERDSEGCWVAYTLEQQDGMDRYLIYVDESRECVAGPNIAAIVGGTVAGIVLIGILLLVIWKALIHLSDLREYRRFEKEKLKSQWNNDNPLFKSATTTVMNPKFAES
CD11b adhes enh: enhancers of human CD11b/CD18 binding to fibrinogen; P05107+P11215; K562 CD11b/CD18 adhesion to fibrinogen, ATPlite luminescence; activation, % at 10 µM; 93,000 compounds, 0.07% hits;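 active means 10 µM primary screen giving 50% or more activity, confirmed by 40% or more on retest at that dose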
E coli WT exp: blocks growth of wild type E. coli BW25113 | OD600 absorbance | growth inhibition, % at 100 µM | 98,000 compounds, 0.15% hits;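 active means growth inhibition above about 50% at one test dose, limit read from the data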;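 further: growth measured after 20 h incubation at 37 °C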
* hit, by the source's call; / = no result given. The sample as a whole holds a higher share of hits than the screen did.

SMILES	Cav32 inh	CD11b adhes inh	CD11b adhes enh	E coli WT exp
Cc1ccc(-c2nnc(SCC(=O)N3CCCC3)o2)cc1	0.198	-10.7	-1.4	-4.0
N#C/C(=C/c1ccc(N2CCOCC2)o1)c1nc2ccccc2[nH]1	-10.2*	/	/	/
Brc1ccc(C2Nc3cccc4cccc(c34)N2)o1	-5.4*	-7.9	-0.9	0.0
Cc1cc(C)c2nc(C(F)(F)F)nc(NCCCN3CCOCC3)c2c1	-3.65	-40.6	2.7	5.0
CCCn1c(SCC#N)nc2c(c1=O)C1(CCCC1)Cc1ccccc1-2	-4.21*	-13.4	-0.6	-38.0
Cc1ccc(NC(=S)NNC(=S)NCc2ccccc2)cc1	0.427	2.2	-3.9	0.0
O=C(NC1CCCCC1)C(c1ccc2ncccc2c1)N(Cc1cccs1)C(=O)c1cccs1 (centres undefined)	-1.6	/	/	-13.0
CCC(CC)c1nnc(NC(=O)[C@@H](NC(=O)c2cccc(C)c2)C(C)C)s1	/	6.2	-1.0	/
CN(C=O)CP(=O)(O)CN1CCCCC1	/	/	/	-4.0
CN(C)c1ccc(/C=C/C(=O)c2cccc(Br)c2)cc1	-7.48*	/	/	-32.0
CC1(c2ccccc2)CC(C)(C)N2C(=O)C3(C(C#N)=C(N)Oc4cc(O)ccc43)c3cccc1c32 (centres undefined)	-4.86*	30.0	-6.9	-2.0
CCOc1ccccc1CNC(=O)c1cc2oc3ccccc3c2n1CC	-5.04*	-20.4	-0.5	-12.0
CCc1ccc(OCCNC(=O)c2cccs2)cc1	-5.93*	-6.3	0.7	2.0
N#Cc1ccc(-c2ccc3c(c2)OCO3)nc1SCC(=O)OCc1ccccc1	-4.64*	-7.2	-4.2	-21.0
O=C1CSC(=S)N1Cc1cccnc1	0.636	-8.9	21.4	65.0*
Brc1ccc(C2=CC(c3cccs3)n3ncnc3N2)cc1 (centres undefined)	-5.51*	/	/	6.0
COc1cc(C(=O)NNC2=CC(=O)CC(C)(C)C2)cc(OC)c1OC	/	2.9	0.5	/
O=c1[nH]c(=O)n(Cc2ccco2)c2c1C(C(F)(F)F)(C(F)(F)F)N=C(CCc1ccccc1)N2	-3.18	/	/	0.0
CN1CCN(Cc2cc(COCc3ccccc3)c3cccnc3c2O)CC1	-0.532	13.4	-3.0	22.0
Cc1cc(C(=O)NCCCn2ccnc2)sc1-c1ccccc1	0.434	/	/	24.0
Cc1ccc(OCC(=O)N2N=C(c3cccnc3)CC2(O)C(F)(F)F)cc1C (centres undefined)	/	7.2	-3.6	/
Cc1cccc(OCC(=O)NC(C)C(=O)N/N=C/c2c(OCc3ccccc3)ccc3ccccc23)c1 (centres undefined)	-6.79*	15.0	-2.8	-9.0
Cc1cccc(Cc2cnc(NC(=O)c3ccc(C)o3)s2)c1	-6.03*	17.1	-4.0	-11.0
COc1ccc(OCC(=O)Nc2ccccc2OC)cc1	-1.01	-2.7	-3.5	-1.0
CCOc1nc(NCc2ccco2)nc(Nc2ccc(OC)cc2)n1	-1.92	-8.6	-1.4	-11.0
SMILES	Cav32 inh	CD11b adhes inh	CD11b adhes enh	E coli WT exp
Cn1c(=O)c(C(=O)CCl)c(N)n(CC2CC2)c1=O	0.397	/	/	/
CCc1cc2c(=O)n(Cc3ccco3)c(SCc3c(C)noc3C)nc2s1	-2.87	/	/	-28.0
COc1ccc(-c2csc(-c3cc4ccccc4oc3=N)n2)cc1	/	12.7	-0.4	/
CCCN(CCC)C(=O)Cc1coc2ccc3ccccc3c12	-6.34*	2.4	-2.9	-5.0
Cc1c(NC(=O)c2ccc(CN3CCc4ccccc4C3)cc2)c(=O)n(-c2ccccc2)n1C	-2.47	/	/	-2.0
Cc1ccc(C(O)P(=O)(OC2CCCCC2)OC2CCCCC2)cc1 (centres undefined)	-4.21*	-22.1	-1.9	2.0
N#Cc1nc(COc2ccc(Br)cc2)oc1N1CCN(Cc2ccccc2)CC1	-7.83*	11.1	-5.4	-20.0
CC(C)(C)c1cc(C(C)(C)C)cc(S(=O)(=O)CCc2ccccn2)c1	-6.85*	-14.5	0.5	-7.0
CCN1CCN(c2c(C(=O)c3ccc(OC)cc3)cnc3ccccc23)CC1	-0.282	/	/	/
COCCn1c(SCCCC(=O)c2ccc(Br)cc2)nnc1-c1ccncc1	/	68.8*	-5.0	1.0
Cc1ccccc1CNC(=O)c1ccc(CSCc2ccccc2)cc1	-5.92*	4.8	15.8	-24.0
O/N=C(\c1ccc(Cl)cc1Cl)c1ncc(C(F)(F)F)cc1Cl	-6.81*	2.0	-2.7	5.0
COc1ccc(Nc2nc(NCc3ccco3)nc(N/N=C/c3ccccc3)n2)cc1	-7.56*	7.6	15.4	-4.0
Cc1ccc(S(=O)(=O)NNC(=O)c2sc3nc(C)cc(C)c3c2-n2cccc2)cc1	-3.78	-5.6	-1.9	12.0
COc1ccc(N2CC(C)Cn3c2nc2c3c(=O)n(Cc3ccc(F)cc3)c(=O)n2C)c(OC)c1 (centres undefined)	-4.67*	-4.1	1.4	0.0
Cc1noc(C)c1S(=O)(=O)N(C)CC(=O)NCc1ccccc1	0.48	30.3	-2.4	0.0
CCCCn1c(=NC(=O)c2cccnc2)c(C(=O)OCC)cc2c(=O)n3ccccc3nc21	1.54	2.8	1.6	-9.0
CCCc1c(O)c2ccccc2n(-c2ccccc2)c1=O	1.39	/	/	-1.0
Cc1c(C(=O)Nc2ccc(F)cc2)c2ccccn2c1CCc1ccncc1	/	12.3	-1.8	/
N#Cc1ccc(C2=NC(C(F)(F)F)(C(F)(F)F)c3c(n(Cc4ccco4)c(=O)[nH]c3=O)N2)cc1	-5.88*	/	/	3.0
CCOC(=O)N1CCC(Nc2ccc3nnc(-c4ccccc4)n3n2)CC1	2.69*	-6.9	4.9	3.0
CCCCCCCCCCn1c2c(c(=N)c3c1CCC3)CCC2	-7.01*	/	/	100.0*
Cc1ccc2c(CC(=O)NCC3COc4ccccc4O3)coc2c1 (centres undefined)	-6.6*	18.2	0.1	0.0
O=C(CN1CCN(CC(=O)Nc2ccccc2Cl)CC1)Nc1ccc2c(c1)OCCO2	-0.222	/	/	2.0
C/C(CC(C)(C)C1CCCCC1)=N\NC(N)=S	-4.59*	-19.2	-0.3	-9.0
SMILES	Cav32 inh	CD11b adhes inh	CD11b adhes enh	E coli WT exp
CCCCCNC(=O)Cc1cc(=O)[nH]c(=O)[nH]1	-0.198	-18.3	-0.3	-4.0
Clc1ccc2nc(N3CCNCC3)nc(-c3ccccc3)c2c1	0.802	37.3	0.0	55.0*
CCn1c(CC(=O)Nc2cccc(Cl)c2Cl)nnc1SCCOc1ccc(OC)cc1	-0.0292	5.2	0.8	3.0
CCn1c(=O)cc(SCC(=O)NCCCN2CCN(c3ccccc3F)CC2)c2ccccc21	-3.39*	20.1	-4.1	4.0
O=C(CCc1nc(-c2cccs2)no1)NCc1ccc(F)cc1Cl	-4.54*	-3.8	2.4	-7.0
Cc1ccc(NC(=O)c2c(C)nn(-c3ccccc3)c2Cl)cc1	/	0.8	5.4	/

Screens as filed in PubChem.
